High-throughput results (PubChem BioAssay)
Shh pathway inh: Sonic Hedgehog pathway inhibition; 22,000 tested, 2.1% active; Shh-LIGHT2 Gli-luciferase reporter, 30 h; inhibition, % (no concentration beside the values); AID 2313;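 active means mean inhibition across valid replicates above about 65%, limit read from the data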;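 further: pathway switched on by Shh-conditioned medium diluted 1 in 25 in low serum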
MITF inhib: inhibitors of MITF; TRPM1 promoter luciferase, luminescence, 24 h; inhibition, % (concentration not given with the values); 37,000 tested, 0.28% active; AID 2240; in the data active means inhibition above about 85%;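 further: human melanocyte line stably carrying TRPM1 promoter luciferase reporter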
NOMO-1 viab: STK33 inhibitor candidate reducing NOMO-1 cell viability | NOMO-1 AML viability, CellTiter-Glo luminescence, 72 h | inhibition, % (no concentration beside the values) | 37,000 tested, 7.5% active | AID 2330; in the data active means inhibition above about 80%
PD-1 reversal: activators reversing PD-1 mediated T-cell inhibition; primary human CD4 T cells, PD-L1 beads, CellTiter-Glo 96 h; 29,000 tested, under 10 active; activation, % (no concentration beside the values); call rule not given here;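 further: 0% = median vehicle wells and 100% = positive control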
Starred values were filed as active, the others as inactive. A selection: hits, their analogues and other compounds. The true share with any hit is near 8.1%.

Results for O=C(CSc1n[nH]c(-c2ccc(Cl)cc2Cl)n1)Nc1ccc(I)cc1 ?
MITF inhib: -13.7; NOMO-1 viab: 26.1; PD-1 reversal: 0.9

What do the screens show for `C[C@H]1CN([C@@H](C)CO)C(=O)c2cccc(NC(=O)Nc3ccc(C(F)(F)F)cc3)c2O[C@H]1CN(C)C(=O)Nc1ccccc1`?
Shh pathway inh: -14.6; MITF inhib: 17.0; NOMO-1 viab: 103.3*; PD-1 reversal: -8.1

Results for Cc1ccc(NC(=O)COc2ccccc2)c(NC(=O)c2ccccc2I)c1 ?
MITF inhib: -11.3; NOMO-1 viab: -2.5

How did COc1ccc(NC(=O)Nc2ccc3c(c2)CC(=O)N([C@H](C)CO)C[C@@H](C)[C@@H](CN(C)S(=O)(=O)c2ccc(C)cc2)O3)cc1 do in these assays?
MITF inhib: 12.4; NOMO-1 viab: 14.4; PD-1 reversal: -1.0

How did C[C@H]1CN([C@@H](C)CO)C(=O)c2cc(NC(=O)Nc3cccc4ccccc34)ccc2O[C@H]1CN(C)Cc1ccncc1 do in these assays?
MITF inhib: 6.6; NOMO-1 viab: 108.3*; PD-1 reversal: -3.2

What do the screens show for `O=C(O)CCn1cc(C(F)(F)F)ccc1=O`?
Shh pathway inh: 4.3; MITF inhib: 1.9; NOMO-1 viab: -4.4; PD-1 reversal: -0.1

Results for C[C@H]1CN([C@@H](C)CO)C(=O)c2cccc(NC(=O)Nc3ccc4c(c3)OCO4)c2O[C@H]1CN(C)S(=O)(=O)c1ccc(Cl)cc1 ?
Shh pathway inh: 107.2*; MITF inhib: 8.2; NOMO-1 viab: 92.2*; PD-1 reversal: -3.9

How did C[C@H](CO)N1C[C@H](C)[C@@H](CN(C)Cc2ccc(Cl)c(Cl)c2)Oc2c(NC(=O)c3ccc(-c4nccs4)cc3)cccc2C1=O do in these assays?
Shh pathway inh: 60.0; MITF inhib: 58.1; NOMO-1 viab: 115.7*; PD-1 reversal: -9.1

How did CC1=CCC2[C@](C)(CCC[C@]2(C)C(=O)O)[C@H]1CCc1ccoc1 (stereo not given in full) do in these assays?
Shh pathway inh: 5.2; MITF inhib: -5.0; NOMO-1 viab: 9.6; PD-1 reversal: 0.9

How did O=C(CSc1nc(-c2ccccc2)c2cc(Cl)ccc2n1)N1N=CCC1c1ccccc1 (stereo not given) do in these assays?
MITF inhib: 20.4; NOMO-1 viab: 43.1; PD-1 reversal: -1.0

How did Cn1c(SCC(=O)Nc2c(F)cc(F)cc2Br)nnc1-c1ccco1 do in these assays?
MITF inhib: 5.8; NOMO-1 viab: -15.2

What do the screens show for `C[C@@H]1CN([C@H](C)CO)C(=O)c2cccc(NC(=O)CCCCCC(=O)Nc3ccccc3N)c2O[C@H]1CN(C)Cc1ccc(-c2ccccc2)cc1`?
MITF inhib: 52.0; NOMO-1 viab: 125.7*; PD-1 reversal: 0.1

How did C[C@H](CO)N1C[C@H](C)[C@H](CN(C)Cc2ccncc2)Oc2ccc(NC(=O)Nc3ccc(C(F)(F)F)cc3)cc2C1=O do in these assays?
Shh pathway inh: 13.4; MITF inhib: 12.0; NOMO-1 viab: 86.4*; PD-1 reversal: -0.5

How did Cc1sc(/N=C/c2cn(Cc3ccccc3)c3ccccc23)c(C#N)c1C do in these assays?
MITF inhib: -19.3; NOMO-1 viab: 63.7; PD-1 reversal: 0.1

How did CC(C)S(=O)(=O)c1csc(NC(=O)N2CCCCC2)c1Cl do in these assays?
Shh pathway inh: -29.4; MITF inhib: -0.4; NOMO-1 viab: -3.8; PD-1 reversal: 0.5

Results for N#C/C(=C\c1ccc(O)c(O)c1)C(=O)c1ccc(O)c(O)c1 ?
Shh pathway inh: 39.8; MITF inhib: -3.0; NOMO-1 viab: 45.6; PD-1 reversal: 1.3

What do the screens show for `C[C@]12CC[C@@H]3c4ccc(O)cc4CC[C@H]3[C@@H]1CCC2=O`?
Shh pathway inh: 72.8*; MITF inhib: 8.5; NOMO-1 viab: -10.6

How did CN(CC(=O)Nc1ccc(Cl)c(Cl)c1)S(=O)(=O)c1ccc(F)cc1 do in these assays?
MITF inhib: 8.6; NOMO-1 viab: 16.0; PD-1 reversal: 1.7

How did C[C@@H]1CN([C@@H](C)CO)C(=O)Cc2cc(NC(=O)Nc3ccccc3)ccc2O[C@@H]1CN(C)Cc1ccc(Cl)c(Cl)c1 do in these assays?
Shh pathway inh: -10.1; MITF inhib: 42.4; NOMO-1 viab: 103.0*; PD-1 reversal: -3.4

What do the screens show for `O=C1C(=O)N(Cc2ccc(Cl)c(Cl)c2)c2ccccc21`?
Shh pathway inh: 53.8; MITF inhib: 0.6; NOMO-1 viab: 96.7*; PD-1 reversal: -14.3
